# Results published in the supplement of paper PMC6555819.
# Columns and labels:
# Assay in all cases: PBM binding z-score (relative to random genomic background probes); higher = stronger binding; sequences stand for … in GC…GCGATTGACAGCGTAGAATGAAGG
# [1] = system: FXR:RXRa (NR concentration 270 nM, RXRa partner concentration 90 nM)
# Summary of the method: (§1)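 Binding buffer was PBS pH 7.4 with 2% milk, 0.02% Triton X-100, 1 mM DTT, 0.2 mg/mL BSA and 0.4 mg/ml salmon testes DNA. In it, ligand-free nuclear receptor dimers were incubated 1 h on custom Agilent 4×180K protein-binding microarrays carrying double-stranded probes. Antibodies against each partner (one per run) detected binding, and z-scores were calculated against random background probes after regression normalization of scanned fluorescence.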
# [2] = system: LXRa:RXRa (NR concentration 270 nM, RXRa partner concentration 90 nM)
# Summary of the method: as §1
# [3] = system: LXRa homodimer (NR concentration 270 nM)
# Summary of the method: as §1
# [4] = system: LXRb:RXRa (NR concentration 270 nM, RXRa partner concentration 90 nM)
# Summary of the method: as §1
# [5] = system: LXRb homodimer (NR concentration 270 nM)
# Summary of the method: as §1
# [6] = system: PPARa:RXRa (NR concentration 270 nM, RXRa partner concentration 90 nM)
# Summary of the method: as §1
# [7] = system: PPARg:RXRa (NR concentration 180 nM, RXRa partner concentration 90 nM)
# Summary of the method: as §1
# [8] = system: PPARg:RXRa 270nM:90nM, anti-RXR (NR concentration 270 nM, RXRa partner concentration 90 nM)
# Summary of the method: as §1
# [9] = system: PPARg:RXRa 30nM:10nM, anti-RXR (NR concentration 30 nM, RXRa partner concentration 10 nM)
# Summary of the method: as §1
# [10] = system: PPARg:RXRa 90nM:30nM, anti-RXR (NR concentration 90 nM, RXRa partner concentration 30 nM)
# Summary of the method: as §1
# [11] = system: PPARg:RXRa DBDmut IVT, anti-RXR (DBD mutation: RXRa K156A/R161A, NR concentration 270 nM, RXRa partner concentration 90 nM)
# Summary of the method: as §1
# [12] = system: PPARg:RXRa IVT, anti-PPARg (NR concentration 270 nM, RXRa partner concentration 90 nM)
# Summary of the method: as §1
# [13] = system: PPARg DBDmut:RXRa IVT, anti-PPARg (DBD mutation: PPARg1 K132A/R137A, NR concentration 270 nM, RXRa partner concentration 90 nM)
# Summary of the method: as §1
# [14] = system: PPARg DBDmut IVT, anti-PPARg (DBD mutation: PPARg1 K132A/R137A, NR concentration 270 nM)
# Summary of the method: as §1
# [15] = system: PPARg homodimer (NR concentration 180 nM)
# Summary of the method: as §1
# [16] = system: PXR:RXRa (NR concentration 270 nM, RXRa partner concentration 90 nM)
# Summary of the method: as §1
# [17] = system: PXR homodimer (NR concentration 270 nM)
# Summary of the method: as §1
# [18] = system: RARa:RXR (NR concentration 270 nM, RXRa partner concentration 90 nM)
# Summary of the method: as §1
# [19] = system: RARa homodimer (NR concentration 270 nM)
# Summary of the method: as §1
# [20] = system: RARb:RXRa (NR concentration 270 nM, RXRa partner concentration 90 nM)
# Summary of the method: as §1
Sequence,PBM binding z-score [1],PBM binding z-score [2],PBM binding z-score [3],PBM binding z-score [4],PBM binding z-score [5],PBM binding z-score [6],PBM binding z-score [7],PBM binding z-score [8],PBM binding z-score [9],PBM binding z-score [10],PBM binding z-score [11],PBM binding z-score [12],PBM binding z-score [13],PBM binding z-score [14],PBM binding z-score [15],PBM binding z-score [16],PBM binding z-score [17],PBM binding z-score [18],PBM binding z-score [19],PBM binding z-score [20]
CCTACTGGGCCATCAGGTCGTTGATATCAACGTT,-0.00658,-0.372,-0.231,-0.0218,-0.541,0.992,1.22,2.22,0.274,1.41,4.23,4.12,-0.38,-0.752,0.382,0.0795,-0.323,0.272,-0.616,0.569
ACTATTAGTTGACTTAGGGCAACCTATACGACGC,0.173,0.433,0.321,0.316,0.731,0.252,1.02,0.258,0.33,0.444,0.195,0.726,1.42,1.54,0.623,0.356,0.265,0.516,0.697,0.924
CCTAGCAGGCCAGGGTCACGCAAGCATTTCGCTT,4.27,3.3,-0.658,3.24,-0.358,4.73,3.11,3.95,0.595,2.58,-0.356,1.95,-1.04,-1.59,1.16,3.96,-0.56,4.99,-0.191,3.4
AGAATGAGGTTATTAAGATCAGGGAGTTGCGGTC,1.77,1.34,0.175,1.29,0.183,2.49,1.37,2.07,0.61,1.5,3.18,2.67,0.214,0.57,0.895,1.46,0.973,1.44,0.946,1.4
AGAATGAGGTTACCAAAGATCAGGCAAACGCTTG,1.67,5.94,-0.392,3.24,-0.531,3.41,2.77,2.57,0.868,1.84,3.6,3.49,0.423,0.272,0.661,1.24,-0.362,2.11,-0.358,2
AGAATGAGGGCACGCTGAGTTGATAGCAGAGTAG,1.27,1.11,-0.448,0.487,-0.735,2.7,2.69,2.62,0.921,1.87,5.59,4.73,1.66,0.551,0.535,1.48,0.452,1.18,-0.371,2.62
TTATATAGGTAAATGCTAGGTGAAAGTCCGATCT,0.733,0.69,0.375,0.64,0.108,2.18,2.61,2.59,1.97,2.34,6.27,5.32,1.86,2.12,1.28,0.481,0.535,0.686,1.58,0.351
ATATTTAGGTTATCGGGTCATTCAGTTTGCGCAT,3.46,3.38,3.11,3.44,2.37,4.75,5.55,5.51,3,4.66,6.89,6.64,4.67,4.42,4.15,3.9,8.95,4.06,4.33,2.93
TCTAGTTGGTAAAAGGTCACACACTCGAAATGCG,5.62,5.67,4.26,5.25,1.91,5.95,8.69,8.46,8.09,9.72,3.1,5.1,1.72,2.8,5.34,5.37,2.68,6.35,5.12,4.93
TCTAGTAGGCCAGAGGGTCACTCAAGAGGTACGG,0.984,1.06,-0.235,1.23,-0.774,3.17,4.36,5.3,4.21,5.28,3.6,4,-0.235,0.392,0.62,1.76,-0.532,2.51,-0.0158,2.37
GCTGCTAGGTCAACTAATGGTCAGCTAAAGCTCG,3.23,2.87,0.268,2.02,0.0624,3.29,2.45,3.11,0.435,2.19,4.24,3.84,-0.334,-0.784,1.66,1.37,-0.568,2.35,-0.116,4.03
TTACCAAGCTGAAGGTCGTTGATCCCTCTGTAGA,1.61,1.68,-0.245,1.04,-0.907,1.03,0.527,2.36,0.492,1.8,-0.256,-0.224,-1.71,-1.67,-0.217,1,-0.159,0.87,-1.08,0.656
CCGACTGGGGCAAGGTTCCCATAACGCACAGCCA,-0.116,-0.36,-0.312,-0.226,-1.24,1.17,3.1,3.89,2.1,3.38,2.36,3.12,-0.684,-0.962,0.192,-0.613,-0.376,-0.115,-0.502,0.825
CATACAGGGTCAGCTAGGTCAGAGTAGGGACGGC,5.34,3.88,0.985,3.24,0.645,4.72,4.42,3.93,0.846,2.42,1.85,3.37,1.35,1.12,3.26,3.65,1.7,4.31,1.02,4.44
CGTTACGGGTCACTCCAGGTTATAGCATCGGAGT,4.94,7.62,1.6,5.34,-0.0358,4.67,3.44,4.08,1.42,2.69,2.91,3.75,0.311,-0.48,1.14,5.09,0.162,3.59,0.11,3.66
